The panel holds about 83,000 compounds, 20% with a hit somewhere; the sample as a whole holds those more often.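 Cell lines were cultured in 96-well plates, exposed to a single compound concentration, and assessed for percent growth 48 hours later.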 Values without a mark were called inactive. The source made the active and inactive calls. Rule for the calls: active = growth percent below 10; inactive = the rest.
What was measured:
Test in all cases: NCI-60 one-dose screen, 48 h (100 = growth as untreated, 0 = no growth, -100 = all killed)
Conditions in all cases: 10 µM unless noted
[1] = tested on: T-47D breast
[2] = tested on: BT-549 breast
[3] = tested on: MDA-MB-435 melanoma
[4] = tested on: SW-620 colon
[5] = tested on: MCF7 breast
[6] = tested on: HCT-116 colon
[7] = tested on: HCC-2998 colon
[8] = tested on: KM12 colon

Compound | growth [1] | growth [2] | growth [3] | growth [4] | growth [5] | growth [6] | growth [7] | growth [8]
N[C@H]1CCC[C@@H]1NCCCCN1C(=O)c2cccc3cc([N+](=O)[O-])cc(c23)C1=O | 57.5% | 68.3% | 53.2% | 26.7% | 19.7% | 9.25% (active) | 51.9% | 36.6%
C=C1C(=O)O[C@H]2[C@H]1CC/C(COC(=O)NCc1ccc(Cn3c(=O)sn(-c4ccc(C#N)cc4)c3=O)cc1)=C\CC[C@@]1(C)O[C@@H]21 | 28.1% | 60.4% | 59.6% | 24.1% | 27.5% | 25.4% | 104% | 101%
CSc1nn2c(-c3ccc4ccccc4c3)ccnc2c1C#N | 18.8% | 44% | -63.6% (active) | 9.09% (active) | 10% (active) | -38.1% (active) | 52.2% | 5.75% (active)
CC1=C(C(=O)Nc2ccccc2)C(c2ccc3c(c2)OCO3)NC(=S)N1 (configuration not stated) | 101% | 88.1% | 103% | 107% | 99.8% | 93.2% | 109% | 103%
CC(=O)c1ccc(Nc2nccc(-c3ccc4ccccc4c3)n2)cc1 | 88.1% | 101% | 69.1% | 98.6% | 75.8% | 104% | 104% | 81.8%
Clc1ccc(-c2cc(-c3ccccc3)nc(NCCNc3ccnc4cc(Cl)ccc34)n2)cc1 | 11.8% | 88.3% | -56.9% (active) | -63% (active) | -76.8% (active) | -79.4% (active) | -88.9% (active) | -5.53% (active)
O=C1c2cccc3cccc(c23)C(=O)N1C/C=C/c1ccc2c3c(cccc13)C(=O)N(CCO)C2=O | 76.7% | 40.3% | 94.4% | 81.8% | 80.1% | 76% | 85.7% | 76.2%
C/C=C(/C)n1cnc2c(Nc3ccccn3)nc(Cl)nc21 | 93.6% | 103% | 107% | 103% | 99.9% | 104% | 103% | 109%
N=C(N)c1ccc(-c2ccc(-c3ccccc3)s2)cc1 | 44.5% | 90.6% | 12% | -46.2% (active) | 13.8% | -55.1% (active) | -27.7% (active) | -7.55% (active)
C#CCOc1cccc(-c2ncnc3cc(NC(=O)C=C)ccc23)c1 | 37.6% | 43.5% | 30% | 21.4% | 13.5% | 27.2% | 91.5% | 31.1%
COc1cc(OC)cc(-c2ccc(-c3ccc(C(=N)N)o3)o2)c1 | 49.3% | 85.8% | -27.5% (active) | 2.04% (active) | 8.92% (active) | -8.08% (active) | -36.8% (active) | 17.6%
C=CN(C(=O)N1CCN(c2cc3c(cc2F)c(=O)c(C(=O)O)cn3C2CC2)CC1)c1nc(-c2ccc(OC)cc2)cs1 | 44.1% | 14.8% | 19.7% | 22.2% | 8.52% (active) | 11.4% | 34.3% | 21.4%
Cc1cccc[n+]1C1c2ccccc2-c2ccccc21 | 60.8% | 86.8% | 102% | 103% | 95.1% | 78.5% | 105% | 101%
Nc1c(C(=O)Nc2cccc(Cl)c2)sc2nc3c(cc12)CCCC3 | 80.8% | 93.1% | 34.4% | 92.3% | 71.6% | 91.6% | 91.4% | 77.6%
CCOC(=O)c1c(C)c2c(n1Cc1ccccc1)CSCC2=O | 1.4% [100 µM] (active) | -25.9% [100 µM] (active) | -9.11% [100 µM] (active) | 16.7% [100 µM] | -12.8% [100 µM] (active) | -17.5% [100 µM] (active) | 17% [100 µM] | -4.25% [100 µM] (active)
COc1ccc(C(=O)Cn2c(C(=O)c3ccc(OC)cc3)nc3ccccc32)cc1 | 29.9% | 31% | -50% (active) | 9.77% (active) | 16% | 12.2% | 21.5% | 24.8%
C/C=C(\C)C(=O)N[C@H]1C(O)C[C@]2(C)C3CC[C@@]4(C)C(CC[C@@H]4C(C)N(C)C)C3CCC2C1O (some centres not stated) | 37.6% | 88.9% | -22.2% (active) | 12.9% | 28.6% | 3.85% (active) | 59.7% | 28.7%
CS(=O)(=O)c1nnc(-c2ccccc2)s1 | 44.4% | 105% | 96.5% | 84.8% | 77.8% | 45.1% | 103% | 92.7%
CN1CCN(CCOc2ccc(-c3cnc4c(-c5cccc(F)c5F)cnn4c3)cc2)CC1 | 85.4% | 50.4% | -66.1% (active) | -68.9% (active) | -23.8% (active) | -65% (active) | 101% | -68.9% (active)
Cc1cccc(-c2nc(Nc3ccc4ncsc4c3)c3ccccc3n2)n1 | 34.6% | 87.9% | 60.4% | 79.8% | 9.7% (active) | 77.4% | 116% | 63.1%
CC1=C2[C@@H](CC1)[C@]1(C)O[C@@](c3ccccc3)(C[C@H]1OC(=O)CO)[C@H]2OC(=O)/C=C/c1ccccc1 | 65.2% | 0.952% (active) | -80.7% (active) | 104% | 78.6% | 86.2% | 93.2% | 88.4%
CCCn1nc(C(=O)N(C)Cc2ccccc2)c2c1CCC(N1CCc3ccccc31)C2 (configuration not stated) | 108% | 94.8% | 106% | 104% | 85.3% | 77.8% | 116% | 106%
C[C@H](CCCC(=O)NCC#CCN1CCN(C)CC1)[C@H]1CC[C@H]2[C@@H]3CC[C@@H]4CC(=O)CC[C@]4(C)[C@H]3CC[C@]12C | 101% | 76.8% | 95.5% | 98.7% | 79.7% | 68.2% | 104% | 99.8%
NC1=Nc2cc(OCCCCN3Cc4ccccc4C3)c(OCC3CC3)cc2C12CCCC2 | -46.9% (active) | 82.2% | 5.33% (active) | 3.2% (active) | 10.6% | 11.3% | -58.2% (active) | 46.5%
O=C(NC(Cc1nnc2n(Cc3ccccc3)c(=O)c3c4c(sc3n12)CCCC4)c1ccccc1)c1ccccc1 (configuration not stated) | 102% | 100% | 105% | 101% | 97.9% | 81.4% | 108% | 108%
COc1ccc(N2CCC(=S)NC2=S)cc1 | 102% | 105% | 96.3% | 104% | 94.6% | 104% | 104% | 101%
CN1CCN(CC(=O)Nc2ccc3ncnc(Nc4ccc(Oc5cccc(C(F)(F)F)c5)c(Cl)c4)c3c2)CC1 | 44.4% | 73.1% | -86% (active) | -68% (active) | -51.3% (active) | 6.69% (active) | -5.89% (active) | 23.5%
Nc1[nH]n2cc(-c3ccc(F)cc3)nc2c1N=Nc1ccc(S(N)(=O)=O)cc1 | 77.8% | 73.9% | 78.4% | 76.7% | 87.7% | 62.7% | 90.8% | 73.1%
NC1(CO)COC(c2ccccc2)OC1 (configuration not stated) | 103% | 124% | 117% | 111% | 111% | 115% | 126% | 107%
